PGE2 EP2 inh: inhibitors of human EP2 prostaglandin E2 receptor. C6 glioma cells expressing human EP2, cAMP TR-FRET; cells stimulated with saturating PGE2. AID 1422. P43116. actives 0.52% (n = 260,000). inhibition, % at 25 µM;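 active means percent inhibition above 40 after rounding to a whole number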;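 further: rat C6 glioma host cells with rolipram phosphodiesterase inhibitor present; the protocol text gives 20 µM as final concentration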
Target sequence (P43116 whole entry, looked up): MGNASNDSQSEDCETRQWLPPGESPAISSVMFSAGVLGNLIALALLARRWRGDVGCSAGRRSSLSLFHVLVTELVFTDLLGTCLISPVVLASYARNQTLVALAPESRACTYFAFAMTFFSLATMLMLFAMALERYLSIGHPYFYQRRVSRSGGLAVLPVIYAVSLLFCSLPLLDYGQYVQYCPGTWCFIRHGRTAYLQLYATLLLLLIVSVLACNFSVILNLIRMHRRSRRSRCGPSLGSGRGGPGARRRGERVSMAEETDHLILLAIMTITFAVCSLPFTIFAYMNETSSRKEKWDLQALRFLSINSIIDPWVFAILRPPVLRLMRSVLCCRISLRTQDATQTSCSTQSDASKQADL
S1P4 ag: human S1P4 receptor agonism; O95977; S1P4-expressing cell line, agonist reporter assay; activation, % at 4.98 µM; actives 0.35% (n = 220,000); AID 1509; in the data active means activation above about 11%;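 further: 0% = DMSO vehicle and 100% = reference agonist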
EP2 modulator: modulators of human EP2 prostaglandin E2 receptor | EP2-expressing cells, cAMP HTRF FRET, PGE2 co-stimulation | P43116 | actives 0.83% (n = 260,000) | induction, % at 25 µM;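 active means compounds whose cAMP rise, as percent of the full-agonist control response, exceeds 60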;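 further: rat C6 glioma line stably carrying human EP2 under a CMV promoter; the protocol text gives 20 µM as final concentration; 100% = response of wells given 1 µM PGE2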
S1P4 antagonist: blocks the human S1P4 receptor | O95977 | S1P4-expressing cells, antagonist mode, reporter read-out | inhibition, % at 4.98 µM | actives 0.26% (n = 220,000) | AID 1510; in the data active means inhibition above about 29%;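 further: 0% = wells stimulated with agonist and 100% = vehicle wells without agonist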
S1P3 antagonist: antagonists of human S1P3 receptor; inhibition, % at 4.98 µM; CHO S1P3 NFAT-BLA reporter, FRET fluorescence, antagonist mode; actives 0.27% (n = 170,000); AID 485; Q99500;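 active means inhibition above the plate cutoff, the mean inhibition of test wells on that plate plus 3 SD, cut at about 28% in these data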;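 further: cells challenged with S1P at its EC80 of 0.8 µM; blue over green emission ratio from cleaved BLA substrate after 4 h stimulation; 0% = S1P-stimulated wells and 100% = unstimulated DMSO-only wells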
EP2 confirm: EP2 receptor cAMP induction, counter-screens negative | shares compounds with EP2 modulator | C6 glioma EP2 cells, cAMP HTRF induction; plus low (about EC15) PGE2 agonist | calls only at 20 µM (by protocol) | actives 47% (n = 1,300) | AID 1080;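 active means cAMP induction above 50% in the main assay while under 30% in all four parallel counter assays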;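 further: rat C6 glioma cells stably expressing human EP2 receptor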
Numbers without * were called inactive; i = inactive; . = no result shown; + = active, no number. Sampled rows, rich in hits. Any-hit rate of the full collection: about 1.9%.

SMILES | PGE2 EP2 inh | S1P4 ag | EP2 modulator | S1P4 antagonist | S1P3 antagonist | EP2 confirm
COC(=O)C1=C(C)NC(=O)C1(NC(=O)c1ccncc1)C(F)(F)F (centres undefined) | 7.9 | 2.9 | 10.1 | -4.2 | -5.6 | .
O=c1c2ccccc2c(-c2ccccc2)nn1Cc1c(Cl)cccc1Cl | 5.9 | 2.6 | 85.3* | 7.7 | . | +
O=C1COc2ccc(S(=O)(=O)NCc3ccncc3)cc2N1 | 1.5 | . | -10.0 | . | . | .
Cc1ccc(S(=O)(=O)NCC(=O)N(c2ccccc2)C(C(=O)NCc2ccccc2)c2ccco2)cc1 (centres undefined) | 7.4 | 0.7 | 68.3* | -0.1 | -4.2 | i
Cc1cc(C)n(C(=O)c2ccc(Cl)c(F)c2F)n1 | 6.5 | 0.4 | 32.5 | 0.3 | -5.3 | .
CN1[C@H](C(=O)Nc2ccccc2C(F)(F)F)C[C@H](c2cccs2)NS1(=O)=O | . | . | -9.9 | . | . | .
Nc1ccccc1CCCC(=O)O | 11.5 | . | 107.1* | . | . | i
CCOC(=O)c1c(NC(=O)CSC(=S)N(C)C)sc(C)c1C | 8.8 | 1.5 | 66.1* | -5.0 | 8.0 | +
CCOc1ccc(CN(C(=O)c2cc3ccccc3oc2=O)C2CCCC2)cc1 | 10.5 | . | -27.4 | . | . | .
COc1cccc(OC)c1C(=O)N1CCN(Cc2cccc(F)c2)CC1 | 15.5 | . | 6.3 | . | . | .
Cn1c(=O)c(NC2CCCCC2)c2c3c(cccc31)C(=O)c1ccccc1-2 | 2.7 | 1.5 | 65.3* | -8.3 | 2.5 | +
O=C(COC(=O)Cc1c(Cl)cccc1Cl)Nc1ccccc1-c1ccccc1 | 11.6 | 1.3 | 40.9 | 6.0 | 1.8 | .
O=C(c1ccncc1)N1CCN(C(=O)c2ccncc2)CC1 | 5.0 | 0.0 | 4.1 | -0.7 | 4.2 | .
O=C(O)CC(Cc1ccccc1)c1ccc2c(c1)OCO2 (centres undefined) | . | 1.0 | 14.0 | -9.1 | -13.8 | .
CC(C)CCn1c(N2CCN(c3cccc(Cl)c3)CC2)nc2c1c(=O)[nH]c(=O)n2C | 7.9 | 0.7 | 65.0* | -20.0 | -4.7 | i
CCc1nc(N2CCC(C)CC2)c2oc3ccccc3c2n1 | 5.5 | -1.4 | 70.0* | -7.0 | 19.3 | i
Cn1c(=O)c2c(nc(SCc3ccccc3)n2Cc2ccc(Cl)cc2)n(C)c1=O | 5.2 | -3.3 | 58.6 | -8.4 | . | .
COc1ccc(S(=O)(=O)N(Cc2cccs2)C2CCCC2)cc1 | 4.8 | -3.5 | 80.6* | 24.4 | 16.6 | +
CC1=CC2C(CC1=O)C(C)=CCC2C(C)C (centres undefined) | 2.1 | . | 54.5 | . | . | +
CCOc1ccccc1C(=O)Nc1ccsc1C(=O)OC | 10.9 | 0.3 | 81.3* | -5.8 | 6.6 | +
Cc1cccc(OCC(=O)Nc2ccccc2-c2ccccc2)c1 | 5.7 | 1.5 | 70.7* | -14.3 | 1.7 | +
Cc1ccc(-n2nnnc2CSc2nnc3n2C(C)(C)Cc2ccccc2-3)cc1 | 6.1 | . | -51.0 | . | . | .
CCOC(=O)c1sc(-c2ccc(F)cc2)cc1NC(=O)Nc1ccccc1OC | 9.5 | 1.3 | 0.1 | -16.9 | -6.8 | .
CCCCOc1ccccc1NC(=O)c1scc2c1OCCO2 | 4.6 | 1.2 | 87.2* | 7.0 | 6.9 | +
Cc1cccc2cc(CN(Cc3cccs3)C3(c4nnnn4C4CCCC4)CCCC3)c(=O)[nH]c12 | 12.6 | 1.1 | 65.7* | -10.3 | -21.0 | i
SMILES | PGE2 EP2 inh | S1P4 ag | EP2 modulator | S1P4 antagonist | S1P3 antagonist | EP2 confirm
COc1cc(C2Oc3cc(C4Oc5cc(O)cc(O)c5C(=O)C4O)ccc3OC2CO)ccc1O (centres undefined) | 9.9 | 0.4 | 80.1* | 0.4 | -14.2 | i
CCOC(=O)c1ccccc1NC(=O)C(C)Oc1ccccc1 (centres undefined) | 13.9 | -0.4 | 53.8 | -12.1 | -4.2 | +
COc1ccc(/C=N/N=C2/NC(=O)C(CC(=O)NC(N)=O)S2)cc1 (centres undefined) | 5.5 | 0.7 | 11.8 | -7.1 | -14.5 | .
CCOc1ccccc1COC(=O)c1cccc(-n2cnnn2)c1 | 6.5 | -0.2 | 70.9* | 5.1 | -9.7 | i
C=CCOc1ccc(C2C(C#N)=C(N)Oc3n[nH]c(C)c32)cc1OC (centres undefined) | 15.8 | . | -107.1 | . | . | .
O=C(CSc1nnnn1-c1ccc2c(c1)OCCO2)NCc1ccccc1 | 16.8 | . | -45.3 | . | . | .
CCc1nc2c(cnn2-c2ccc(Cl)cc2)c(=O)n1-c1ccc(OC)cc1 | 16.7 | 1.9 | 81.2* | 16.3 | 18.1 | i
O=S(=O)(C=C(c1ccccc1)c1ccccc1)c1ccccc1 | 13.7 | 2.5 | 76.7* | -13.4 | . | +
COc1ccc(S(=O)(=O)N2CCN(c3c(C)cccc3C)CC2)cc1OC | 7.1 | -2.5 | -9.4 | -23.6 | -15.9 | .
